Assay outcomes (PubChem BioAssay)
The list is not random: actives were taken first. Their share in the collection is about 19%.
HT1080NT lethal: kills 2HG-producing HT-1080-NT fibrosarcoma cells. AID 686970. hit rate 1.6% among 360,000. HT-1080-NT fibrosarcoma viability, CellTiter-Glo ATP luminescence, 48 h. Potency, µM (series often up to 46.1 µM), without a hit: top-dose activity, negative = less viability, usual class: cytotoxic;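 further: NT is the 2HG producing partner of a matched IDH1 knockdown line; potency means the concentration at half of the fitted maximal effect; 0% = DMSO-treated cells and -100% = media-only wells without cells; nearly all actives have a fitted effect of over 55% in size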
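Fibrosarcoma NT cells, 750 per well in 5% FBS RPMI, were exposed to compound for 48 hours. Viability: CellTiter-Glo luminescence.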
HT1080 IDH1KD tx: kills HT-1080 cells with IDH1 knockdown; AID 686971; HT-1080 IDH1 knockdown viability, ATP luminescence, 48 h; Potency, µM (highest dose often 46.1 µM), without a hit: top-dose activity, negative = toxicity, hits mostly cytotoxic; hit rate 2% among 360,000;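 further: potency means the concentration at half of the fitted maximal effect; 0% = DMSO wells and -100% = cell-free medium wells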
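CellTiter-Glo luminescence after 48 h compound exposure at 37 degrees C of IDH1-knockdown HT-1080 cells in 5% FBS RPMI. %Activity scaled between DMSO wells and cell-free media wells, with curves fitted and assigned curve classes.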
DT40 TDP1 no CPT: qHTS for Inhibitors of human tyrosyl-DNA phosphodiesterase 1 (TDP1): qHTS in cells in absence of CPT. Potency, µM (series often up to 46.2 µM), inactives show top-dose activity change, negative = growth inhibition, actives largely listed as inhibitors. DT40 Tdp1-/- hTDP1 cells, no CPT, ATP luminescence, 48 h. hit rate 15% among 420,000. AID 686978, 2013; further: potency means the concentration at half of the fitted maximal effect; nearly all actives have a fitted effect of over 55% in size
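Chicken DT40 Tdp1-/- cells complemented with human TDP1, screened without camptothecin (DMSO vehicle only), 400 cells/well. Compounds pin-transferred, cells incubated at 37 °C for at least 48 hr. Growth read as ATP-dependent luminescence (CellTiter-Glo, 30 min at RT).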
DT40 TDP1 CPT: DT40-hTDP1 cell growth loss with CPT | chicken DT40 Tdp1-/-;hTDP1 cells + 20 nM CPT, ATP luminescence, 48 h | Potency, µM (series often up to 46.2 µM), for inactives: top-dose activity change, negative = growth inhibition, hits mostly inhibitors | hit rate 12% among 420,000 | AID 686979; further: potency means the concentration at half of the fitted maximal effect; nearly all actives have a fitted effect of over 55% in size
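Chicken DT40 Tdp1-/- cells complemented with human TDP1, 400 cells/well, exposed to compounds plus 20 nM camptothecin for at least 48 h at 37 C; viability read as ATP content by CellTiter-Glo luminescence.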
IL1B secr inh: inflammasome signaling inhibition, IL-1 beta readout; THP-1 LPS/ATP IL-1B secretion, AlphaLISA, 16 h; active compounds read low; activity change, % at 57.5 µM; hit rate 4.7% among 360,000; AID 743279; in the data active means activity change below about -50%; inconclusive means mostly about -30% to -49%
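THP-1 cells pretreated 1 hr with compounds (up to 57.5 uM final), then stimulated with LPS (250 ng/mL final) plus ATP (1.25 mM final); secreted IL-1B measured by AlphaLISA after 16 hr, decreased signal indicating inhibition.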
* marks the source's active call; other numbers are inactive results; ? = inconclusive; nt = not tested or not shown; ! = not confirmed by another sample; [ ] = remark or other dose. Unless noted, the call rests on the fitted dose curve; in most records, active means well fitted curve in the direction sought with a large enough effect; inconclusive means small, poorly fitted or top-dose-only effect, or another doubt; inactive means no such curve, though single readings can be large; an effect the other way counts as inactive or inconclusive. Unless noted, on the % scale 0 is the no-effect control and ±100 the full control effect.

SMILES	HT1080NT lethal	HT1080 IDH1KD tx	DT40 TDP1 no CPT	DT40 TDP1 CPT	IL1B secr inh
CC(C)N1C(=O)C(O)(C2COC(C)(C)CC2=O)c2ccccc21 (stereo unspecified)	-1%	-2%	7.3µM*	5.8µM*	-3
CC(C)(C)c1ccc(OCCCN2CCCC2)cc1	-12%	-21%	13µM*	?	0
Cc1ccc(S(=O)(=O)N2CCN(C(=O)CSc3ncn[nH]3)CC2)cc1	1%	-1%	-17%	-7%	0
CCCS(=O)(=O)c1c(S(=O)(=O)CCC)c2c(N)cccn2c1C(=O)c1ccc(Br)cc1	-1%	-15%	?	16µM*	-17
CCCCN(C)CCNC(=O)c1ccc2c(=O)n(CCc3ccccc3)c(=O)[nH]c2c1	nt	nt	23µM*	13µM*	nt
CCCCC[C@@H](C)N1C[C@@H](COCc2ccccc2)Oc2cc(N3CCC[C@H]3COC)ccc2S1(=O)=O	-18%	-14%	18µM*	?	39
CN1CCC(Oc2ccc(Sc3ccccc3)cc2)CC1	-11%	-18%	23µM*	?	-55*
COc1cc(CNCc2ccccn2)ccc1OCC(N)=O	-3%	0%	-10%	5%	10
CNC(=O)c1ccc2nc(CCc3ccccc3)oc2c1	nt	nt	-2%	1%	nt
Cc1cc(=O)oc2cc(O[C@@H]3O[C@H](CO)[C@H](O)[C@H](O)[C@H]3O)ccc12	0%	11%	1%	23%	0
CCCCOC(=O)c1ccc(Nc2ncnc3nc[nH]c23)cc1	0%	0%	-13%	2%	13
CN1CCN(c2ccc(CNC(=O)C3(C)Cc4c(-c5ccc6c(c5)OCO6)ccnc4O3)cc2)CC1 (stereo unspecified)	?	-13%	15µM*	?	?
O=C(Nc1nnc(Cc2ccccc2)s1)c1ccco1	?	14%	-6%	-7%	1
CC(=O)c1ccc(NC(=O)CN2CCCC2)cc1	0%	3%	?	4%	-13
O=C1NC(Cc2ccccc2)c2nc3ccc(F)cc3c(=O)n2-c2ncccc21 (stereo unspecified)	-2%	-8%	21µM*	?	-6
CCNc1nc(NC(N)=S)nc(NC(C)(C)C)n1	-24%	-16%	-21%	13%	12
COc1cccc2c1C1COC3C4CC(C(=O)O)C(C(C2)N13)N4C (stereo unspecified)	5.8µM*	7.3µM*	12µM*	5.2µM*	-22
COc1ccc(CN(C)CC2CCCN(CCc3ccc(F)cc3)C2)c(OC)c1OC (stereo unspecified)	-17%	-22%	15µM*	23µM*	nt
COc1cc(/C=N/N2CCN(Cc3ccc(C)cc3)CC2)cc(OC)c1O	-6%	-8%	-38%	?	5
Cc1cc(C(C)(C)C)c(O)c(C(C)(C)C)c1	nt	nt	13µM*!	?	23
CCCC(=O)N1CCN(c2nc3ccccc3s2)CC1	-21%	-4%	-30%	?	8
Cc1cc(C)nc(/N=C(\N)Nc2ccc(-c3ccccc3)cc2)n1	16µM*	16µM*	9.2µM*	7.3µM*	nt
CCOC(=O)c1[nH]c(C)c(C(=O)Nc2ccc(C)cc2C)c1C	?	12µM*	1.3µM*	2.3µM*	-8
Cc1cc(C)c2c(N)c3ccccc3nc2n1	?	?	23µM*	?	-89*
CC(=O)c1cn(CC(=O)Nc2ccc(C)c(C)c2)c2ccccc12	2%	2%	?	7%	30
SMILES	HT1080NT lethal	HT1080 IDH1KD tx	DT40 TDP1 no CPT	DT40 TDP1 CPT	IL1B secr inh
COc1cc(C(C[N+](=O)[O-])c2c(C)cc3ccccn23)ccc1O (stereo unspecified)	?	9.2µM*	13µM*	8.2µM*	-97*
C/C(COc1ccccc1)=N\NC(=O)c1nnn(-c2nonc2N)c1CSc1ccccc1	-1%	-6%	-23%	-2%	15
CCn1c(SCC(=O)NCC2CCCO2)nnc1-c1ccc(Cl)cc1 (stereo unspecified)	-1%	0%	5%	6%	22
COc1ccc(NC(=O)c2ccc3c(c2)c(C)c(C)n3Cc2ccc(F)cc2)c(OC)c1	nt	nt	21µM*	18µM*	nt
COc1ccc(S(=O)(=O)N(C)C[C@H]2Oc3ccc(NC(=O)Cc4cn(C)c5ccccc45)cc3C(=O)N([C@@H](C)CO)C[C@@H]2C)cc1	-7%	-12%	15µM*	?	-2
COc1cccc(CN2CCC(n3cc(C(=O)NC4CCCC4)nn3)CC2)c1O	nt	nt	-5%	14%[9.04 µM]	nt
COc1ccc(-c2cc(=O)c3ccccc3o2)cc1	-12%	-10%	?	?	15
CC(C)=CCOc1ccc(/C=C/C(=O)c2ccc(OCC=C(C)C)cc2OCC(=O)O)cc1	nt	nt	2%	1%	nt
COc1ccc(Cl)cc1C(=O)NCCN(C)C	-2%	-12%	-6%	-3%	0
CCn1cc2nc(SCc3cccc(C(F)(F)F)c3)n(Cc3ccc(Cl)cc3)c(=O)c2n1	nt	nt	8.2µM*	15µM*	nt
CCOC(=O)C1=C(CC)OC(N)=C(C#N)C1c1cccs1 (stereo unspecified)	?	22µM*	-20%	-27%	-12
O=C(O)C1(O)C[C@H](O)C(O)[C@@H](O)C1 (stereo partly specified)	23%	1%	16%	-6%	0
CC[C@]12c3[nH]c4ccccc4c3CCN1C(=O)C(CC(=O)NCC13CC4CC(CC(C4)C1)C3)C[C@@H]2C(=O)N1CCN(C(=O)C2CC2)CC1 (stereo partly specified)	-3%	-30%	5.2µM*	5.2µM*	0
Cc1cc(C(=O)COc2ccc(Cl)cc2Br)c(C)n1C	-11%	-26%	?	-2%	?
CCN(CC)S(=O)(=O)c1cc(C)ccc1NC(=S)Nc1cccnc1	-12%	-18%	?	?	-5
O=C(O)c1ccc(-n2nc(-c3ccccc3O)nc2-c2ccccc2O)cc1	nt	nt	21µM*	?	nt
CCCNC(=O)c1cc(C2CCCN(C(=O)c3ccc4ccccc4c3)C2)on1 (stereo unspecified)	15%	-1%	23µM*	18µM*	16
Cc1ccc[n+](CC(=O)/C=C2\N(C)c3ccccc3C2(C)C)c1	-18%	?	1.6µM*	1.2µM*	-3
COc1ccc(N2CCN(C(=O)CCCn3c(=S)[nH]c4cc5c(cc4c3=O)OCO5)CC2)cc1	0%	-8%	-6%	-20%	-16
